Source: PubChem BioAssay
Most compounds without a hit are left out; they make up all but 1.5% or so of the library.
Akt phos inh: inhibitors of Akt phosphorylation; actives 0.32% (n = 360,000); activity change, % for hits at 50 µM; Neuro2A IGF-stimulated pAkt S473 HTRF, 20 min; active compounds read low; AID 651550; in the data active = activity change below about -80%; inconclusive = mostly about -51% to -80%; also: % is scaled to controls: 0 for no effect and ±100 for the full control effect
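Neuro2A cells (4,500/well, DMEM with 0.5% FBS) were treated with compound at a single 50 µM final concentration, stimulated with 6 nM IGF for 20 min at 37 °C, and lysed. Phospho-Akt Ser473 was read by HTRF as 665/615 ratio ×10^4.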
PINK1 modulator: changes PINK1 expression; actives 0.2% (n = 410,000); Potency, µM (series often up to 76.6 µM), for the others: at the top dose activation (PINK1 increase), hits mostly activators; PINK1 immunofluorescence, high-content cytometry, 24 h; active = well fitted activation curve with a large enough effect; inconclusive = small, poorly fitted or top-dose-only effect; cell line not stated here; also: potency is read from the fitted curve at half-maximal effect; % of control where 0% means no effect; nearly all actives have a fitted effect of over 65% in size
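Stable cell line, 250 cells/well, 12 h attachment; compounds pinned at 5 concentrations, 24 h; CCCP control. Fixed with nuclear dye, primary antibodies 12 h at 10 degrees C, secondary plus cell stain; laser-scanning cytometer read.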
BRCA1 expr act: activators of BRCA1 expression. MCF7-BRCA1-FFLuc reporter, luminescence, 48 h; response scale: scaled: vehicle 0%, 10 µM genistein 100%. Potency, µM (titrated, usually from 46.1 µM), for inactives: top-dose activation, hits mostly activators. actives 1.1% (n = 380,000); also: potency is read from the fitted curve at half-maximal effect; nearly all actives have a fitted effect of over 80% in size
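MCF7-BRCA1-FFLuc cells, 2000/well in phenol-red-free MEM, attached 2 h then treated 48 h at 37 C. Luciferase luminescence read 15 min after reagent; normalized to genistein maximum activation (10microM) and DMSO, concentration-response fitted.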
TCR activator: activates T cell receptor signaling; primary human leukocytes, anti-CD3, IL-2 HTRF, 48 h; Potency, µM (titrated, usually from 9.22 µM), for inactives: at the highest dose activation of IL-2 secretion, hits mostly activators; 330,000 tested, under 10 active; AID 504894; also: % of control where 0% means no effect
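Compounds are tested in HTS on primary human leukocytes co-incubated with a-CD3 beads for 48 hr. IL-2 output is measured by time-resolved FRET.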
The depositor's hits bear a star; i = inactive; ? = inconclusive; nt = no result given; [ ] = remark or other dose. Unless noted, calls follow the shape of the dose curve; as a rule, active = well fitted curve in the direction sought with a large enough effect; inconclusive = small, poorly fitted or top-dose-only effect, or another doubt; inactive = no such curve, though single readings can be large; an effect the other way counts as inactive or inconclusive.

SMILES | Akt phos inh | PINK1 modulator | BRCA1 expr act | TCR activator
CC1CCCN(Cc2cnc(Cl)s2)C1 (centres undefined) | -108%* | -2% | 6% | -1%
CCCCCCSc1ccc(-c2nc3ccccn3c2NCCCC)cc1 | i | ? | 12% | 2%
CCOC(=O)c1cnc(SC)nc1N | i | 0% | 18% | -2%
O=C(O)c1ccc(N=Nc2c(O)[nH]c3cc(Cl)ccc23)cc1 | i | 0% | 5% | 5%
COc1cc(/C=N/N(c2ccccc2)c2ccccc2)ccc1O | i | -1% | -82% | nt
CCOc1ccc(NC(=S)NNc2ccnc3cc(Cl)ccc23)cc1 | i | ? | -61% | -13%
CN/C=C1\C(=O)C(C)(C)Oc2ccc3ccc(=O)oc3c21 | -93%* | 1% | -21% | 1%
CCCc1cc(C(=O)NCCc2ccccc2)no1 | i | 4% | 4µM* | 1%
COc1ccc(C(=O)N2CCc3ccccc32)cc1 | i | 1% | 11µM* | -2%[46.1 µM]
O=C(c1ccc(NC(=S)Nc2ccc(Cl)c(Cl)c2)cc1)N1CCCC1 | i | 28µM* | -44% | -1%[46.1 µM]
CCOc1ccc2oc(C(=O)Nc3ccc(N4CCOCC4)cc3)c(C)c2c1 | i | 13% | 39% | 6%
COc1cc(-c2cc(C)c3c(OC)ccc(OC)c3n2)cc2c1OCCN(C(=O)C(C)c1n[nH]c(=O)c3ccccc13)C2 (centres undefined) | nt | 1% | nt | nt
CC(C)(C)n1ncc2c(=O)n(CC(=O)c3ccc(Cl)cc3)cnc21 | nt | -2% | 2.2µM* | 0%
CC(NC(=O)c1cccnc1)c1nnc2n1CCN(Cc1ccc(-c3ccccc3)cc1)CC2 (centres undefined) | nt | 2% | nt | nt
Cc1coc(NC(=O)CSc2nc(-c3ccc(Cl)cc3)cc(C(F)(F)F)c2C#N)n1 | i | 4%[38.3 µM] | -52% | -40%
C#Cc1cccc(NC(=O)c2ccc(Cl)cc2Cl)c1 | i | 3% | 1.8µM* | 1%
c1ccc2c(c1)NC1(CCCCCC1)n1c-2nc2ccccc21 | i | -1% | 2.8µM* | 0%
Cc1ccc(OCc2cc(C(=O)NCCc3cccnc3)no2)cc1C | i | 1% | 11µM* | -2%
CCOC(=O)c1sc(N/N=C/c2cccc(C)c2)nc1C | i | 8% | 2.8µM* | 4%
CN1CCC[C@H]1CCNc1ccc2c(=O)c3ccccc3n(C)c2c1 | i | 0% | ? | 7%
Clc1ccc(C2=C3CCCCn4c(-c5ccccc5)c[n+](c43)C2)cc1 | i | 16µM* | -86% | 8%
Cc1oc(-c2ccccc2NC(=O)c2ccsc2)nc1CN(C)Cc1ccc2c(c1)CCCN2C | nt | 2% | nt | nt
COc1ccc(C2CC(c3cccs3)=NN2C(=O)CSc2nnnn2C)cc1OC (centres undefined) | i | 1% | -4% | -4%
COc1ccc(NC(=O)Nc2ccccc2OC)cc1 | i | -2%[38.3 µM] | 14µM* | 4%
CN(C)S(=O)(=O)c1cccc(NC(=S)Nc2cc(Cl)cc(Cl)c2)c1 | i | ? | -69% | 1%
SMILES | Akt phos inh | PINK1 modulator | BRCA1 expr act | TCR activator
Fc1ccc(Nc2ccc(-c3ccc(F)cc3)nn2)cc1 | i | -1% | 5.6µM* | 4%
Cc1ccc(NC(=S)NC(=O)c2ccc(Br)o2)c(C)c1 | i | 5% | 4µM* | nt
CCn1cc(S(=O)(=O)CC(=O)Nc2ccc3c(c2)OCCO3)c2ccccc21 | i | -3% | 2% | -3%
COCc1c(C(=O)NC2CCCC2)cnn1-c1nccc(-c2cccs2)n1 | nt | 4% | nt | nt
CN(Cc1ccccc1)C(=O)COC(=O)c1c[nH]c2ccccc12 | i | -2% | 10µM* | nt
COc1ccc(N2C(=O)c3ccccc3NC2(C)C)cc1 | i | -2% | 10µM* | 4%
COc1ccc(-n2nc(C(=O)NCC(=O)N3CCOCC3)c3ccccc3c2=O)c(OC)c1 | i | 3% | 19% | -27%
CC(C)NC(=O)c1cn(C2CCC(NC(=O)C(C)(C)C)CC2)nn1 (centres undefined) | nt | 0% | nt | nt
COc1ccccc1C1CN(Cc2cnn(C)c2)Cc2ccccc2O1 (centres undefined) | nt | 0% | nt | nt
Cc1ccc(Nc2nc(CSc3nnnn3C)cs2)cc1 | i | -3% | 3.2µM* | -5%
Fc1ccccc1CSc1nnc(-c2cccnc2)o1 | i | 1% | 7.1µM* | -7%
COc1ccc(-c2nc(C#N)c(NCCc3ccccc3)o2)cc1 | i | nt | ? | 5%[46.1 µM]
CC(C)c1ccc(N2C(=O)[C@@H]3Cc4ccccc4CN3C2=O)cc1 | -108%* | 4% | -1% | -2%
COc1ccc2nc(/N=C(\N)NC(=O)C(C)(C)C)nc(C)c2c1 | i | 2% | 11µM* | -4%
COc1ccc(CCNS(=O)(=O)CCNC(=O)c2ccccc2)cc1 | i | -7% | -24% | -38%
Cc1cccc(C(=O)N[C@H]2CC[C@@H](n3cc(C(=O)N4CCCC4)nn3)CC2)c1 | nt | 0% | nt | nt
CC[n+]1c(/C=C2\C=C(C)CC(C)(C)C2)sc2ccccc21 | i | 13µM* | -76% | nt
CCCCCCOc1ccc(/C(N)=N/O)cc1 | i | 6% | 7.1µM* | -1%
COC(=O)[C@@H]1CCCN1Cc1ccc2c(c1)CN(Cc1cccn1-c1ccccn1)CCO2 | nt | 1% | nt | nt
CC(C)(CNC(=O)c1sc2cc(Cl)ccc2c1Cl)N1CCOCC1 | i | 2% | -29% | 1%
CCCn1c(CCCNC(=O)c2ccccc2OC)nc2ccccc21 | nt | -1% | 7% | nt
COc1ccc(CCNC(=O)C2CC(=O)N(c3ccc(C)cc3)C2)cc1OC (centres undefined) | i | 4% | 7% | -9%
COc1ccccc1-c1nn2c(=O)cc(C)nc2s1 | i | 0% | 10µM* | -7%
O=C(Nc1ccc2c(c1)CCC2)c1cccc(OC(F)F)c1 | i | 3% | 2.8µM* | 1%
CCCCCc1cc[n+](CC(=O)c2ccccc2)cc1 | nt | -1% | 1% | nt
SMILES | Akt phos inh | PINK1 modulator | BRCA1 expr act | TCR activator
COc1cc(-c2nnc(COc3ccc(Cl)cc3C)o2)cc(OC)c1OC | i | 4% | -11% | -1%
O=C(Nc1ccc2c(c1)OCO2)c1cccc(Cl)c1 | i | -1% | 11µM* | -6%
CCCc1sc(N/N=C/c2ccccn2)nc1-c1ccc(F)cc1 | i | 13µM* | -81% | -1%[46.1 µM]
COc1ccc(NC(=O)NC(C)c2ccncc2)cc1OC (centres undefined) | i | 11µM* | -4% | nt
CCOC(=O)C1C(=O)CC(C)(O)C(C(=O)OCC)C1c1cccs1 (centres undefined) | -109%* | 1% | 1% | 3%
O=C(CCSc1ccc(Cl)cc1)c1cccs1 | -107%* | 0% | -55% | -2%
COC(=O)c1c(-c2ccc(S(C)(=O)=O)cc2)sc2ccc(OC)cc12 | i | 0% | 4.5µM* | 4%
Cc1cc(C(=O)CSc2nnc(-c3ccccc3)n2Cc2ccc3c(c2)OCO3)c(C)n1C | i | 3% | -12% | -8%
O=C(c1cccc(N2CCCC2=O)c1)N1CCC(Oc2cccc(CN3CCN(c4ccccn4)CC3)c2)CC1 | nt | 0% | nt | nt
O=C(NCc1nnc2n1CCN(Cc1ccnc3ccccc13)CC2)c1cccc(F)c1 | nt | 0% | nt | nt
O=C1OCc2ccc(NC(=O)c3c(F)cccc3Cl)cc21 | i | 1% | 30% | -2%
O=C(NCCCCCCNC(=O)OCCO)OCCO | i | 0% | 0% | 9%
Cc1cc(C)cc(CN2CCOc3ccc(CN4CCC(O)(c5cccnc5)CC4)cc3C2)c1 | nt | -1% | nt | nt
CC(C)NC(=O)COC(=O)c1ccccc1OCC(=O)Nc1ccc(Br)cc1 | nt | 0% | -18% | nt
